Experimental data from the supplement of paper PMC6555819.

Assays:
Test in all cases: PBM binding z-score (relative to random genomic background probes); higher = stronger binding; sequences stand for … in GC…GCGATTGACAGCGTAGAATGAAGG
[1] = test system: FXR:RXRa (NR concentration 270 nM, RXRa partner concentration 90 nM)
Summary of the method: (§1)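 Scanned fluorescence from custom Agilent 4×180K protein-binding microarrays was regression-normalized. Binding z-scores use random background probes as reference. Ligand-free nuclear receptor dimers were incubated on the arrays for 1 h and detected with antibodies against each partner (one per run).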

[2] = test system: LXRa:RXRa (NR concentration 270 nM, RXRa partner concentration 90 nM)
Summary of the method: as §1

[3] = test system: LXRa homodimer (NR concentration 270 nM)
Summary of the method: as §1

[4] = test system: LXRb:RXRa (NR concentration 270 nM, RXRa partner concentration 90 nM)
Summary of the method: as §1

[5] = test system: LXRb homodimer (NR concentration 270 nM)
Summary of the method: as §1

[6] = test system: PPARa:RXRa (NR concentration 270 nM, RXRa partner concentration 90 nM)
Summary of the method: as §1

[7] = test system: PPARg:RXRa (NR concentration 180 nM, RXRa partner concentration 90 nM)
Summary of the method: as §1

[8] = test system: PPARg:RXRa 270nM:90nM, anti-RXR (NR concentration 270 nM, RXRa partner concentration 90 nM)
Summary of the method: as §1

[9] = test system: PPARg:RXRa 30nM:10nM, anti-RXR (NR concentration 30 nM, RXRa partner concentration 10 nM)
Summary of the method: as §1

[10] = test system: PPARg:RXRa 90nM:30nM, anti-RXR (NR concentration 90 nM, RXRa partner concentration 30 nM)
Summary of the method: as §1

[11] = test system: PPARg:RXRa DBDmut IVT, anti-RXR (DBD mutation: RXRa K156A/R161A, NR concentration 270 nM, RXRa partner concentration 90 nM)
Summary of the method: as §1

[12] = test system: PPARg:RXRa IVT, anti-PPARg (NR concentration 270 nM, RXRa partner concentration 90 nM)
Summary of the method: as §1

[13] = test system: PPARg DBDmut:RXRa IVT, anti-PPARg (DBD mutation: PPARg1 K132A/R137A, NR concentration 270 nM, RXRa partner concentration 90 nM)
Summary of the method: as §1

[14] = test system: PPARg DBDmut IVT, anti-PPARg (DBD mutation: PPARg1 K132A/R137A, NR concentration 270 nM)
Summary of the method: as §1

[15] = test system: PPARg homodimer (NR concentration 180 nM)
Summary of the method: as §1

[16] = test system: PXR:RXRa (NR concentration 270 nM, RXRa partner concentration 90 nM)
Summary of the method: as §1

[17] = test system: PXR homodimer (NR concentration 270 nM)
Summary of the method: as §1

[18] = test system: RARa:RXR (NR concentration 270 nM, RXRa partner concentration 90 nM)
Summary of the method: as §1

[19] = test system: RARa homodimer (NR concentration 270 nM)
Summary of the method: as §1

[20] = test system: RARb:RXRa (NR concentration 270 nM, RXRa partner concentration 90 nM)
Summary of the method: as §1

| Sequence | PBM binding z-score [1] | PBM binding z-score [2] | PBM binding z-score [3] | PBM binding z-score [4] | PBM binding z-score [5] | PBM binding z-score [6] | PBM binding z-score [7] | PBM binding z-score [8] | PBM binding z-score [9] | PBM binding z-score [10] | PBM binding z-score [11] | PBM binding z-score [12] | PBM binding z-score [13] | PBM binding z-score [14] | PBM binding z-score [15] | PBM binding z-score [16] | PBM binding z-score [17] | PBM binding z-score [18] | PBM binding z-score [19] | PBM binding z-score [20] |
| --- | --- | --- | --- | --- | --- | --- | --- | --- | --- | --- | --- | --- | --- | --- | --- | --- | --- | --- | --- | --- |
| TTACCAAGGTGAAAGGTCGTCGATGCACGCCTTG | 3.2 | 3.29 | 0.0373 | 2.77 | -0.541 | 5.6 | 9.29 | 8.47 | 7.23 | 9 | 2.84 | 5.42 | 0.568 | 0.68 | 1.99 | 4.17 | -0.076 | 6.52 | -0.215 | 3.27 |
| CGTCAAAGTTCAAGGTAACGGAACAGAAAGCAGC | 6.15 | 5.59 | 2.26 | 3.12 | 0.735 | 4.63 | 4.57 | 5.32 | 2.47 | 4.21 | 0.343 | 2.24 | 0.485 | 0.919 | 1.96 | 3.99 | 2.13 | 3.36 | 1.04 | 5.07 |
| TTACCAAGGTGAGCTGAGGTCGTGGATCCAACTC | 1.09 | 0.85 | -0.734 | 0.827 | -1.47 | 2.1 | 0.337 | 0.913 | 0.0501 | 0.449 | 1.07 | 2.05 | -0.299 | -0.109 | -0.369 | 3.77 | -0.246 | 2.49 | -0.727 | 1.94 |
| TCTTGAAGATCAATAGAGGTTAAGAAAGTGCGCT | 1.21 | 3.88 | 0.18 | 1.99 | -0.548 | 1.79 | -0.0471 | 1.56 | 2.76 | 2.46 | 1.44 | 0.203 | 0.527 | 0.485 | -0.0803 | 3.15 | 0.215 | 1.81 | -0.211 | 0.913 |
| GATAGCAGGCCATTTGGGTCACTCAATGACGGGC | 0.302 | -0.115 | -0.247 | 0.0936 | -0.607 | 1.73 | 1.4 | 1.12 | -0.311 | 0.763 | 3.66 | 3.5 | -0.0916 | -0.698 | -0.0574 | 0.523 | 0.0979 | 0.747 | -0.472 | 1.55 |
| TCTGCTAGGTCAGTTGGTCCGCTAACGAGCTGCC | 0.769 | 0.595 | -0.724 | 0.186 | 0.781 | 0.869 | -0.334 | 1.28 | 1.13 | 0.949 | 2.64 | 2.46 | 0.84 | 0.95 | -0.535 | -0.0468 | -0.863 | -0.00908 | -1.31 | 3.12 |
| ACTATTAGTTGACTTAGGGAAACCGATACGACGC | 0.197 | 0.155 | 0.512 | 0.0262 | 0.742 | -0.255 | 0.843 | 0.171 | 0.193 | 0.259 | 0.323 | 0.25 | 1.26 | 1.45 | 0.412 | -0.145 | 0.319 | 0.0911 | 0.75 | 0.0734 |
| TTACCAAGGTGAAGGTCGTAGATCCCTCTGTAGA | 0.719 | 0.647 | -0.474 | 0.573 | -0.742 | 2.43 | 3.49 | 3.86 | 2.16 | 3.43 | 1.02 | 3.32 | -0.72 | -0.483 | -0.867 | 0.858 | -0.255 | 1.4 | -0.36 | 2.01 |
| ATCGAAGGGTCGAGGTGAGTATAGAGAAAGGGAA | 1.41 | 1.24 | 0.0219 | 1.19 | 0.389 | 2.62 | 1.49 | 1.28 | 0.548 | 0.905 | -0.0932 | 1.19 | 0.848 | 0.0579 | 1.27 | 1.26 | 0.308 | 1.74 | 1.01 | 2.51 |
| AGAATGAGGTTATACGTAGATCAGGGATGAAAGT | 2.37 | 1.9 | 0.0703 | 1.68 | -0.152 | 3.09 | 2.07 | 2.01 | 0.736 | 1.73 | 3.98 | 2.18 | 1.78 | 0.781 | 0.69 | 1.28 | 0.675 | 1.93 | 0.93 | 1.44 |
| GTACCACGGTGAATAGGTCGTTGATGAGTAGGCG | -0.0112 | -0.00221 | -0.237 | -0.365 | -0.842 | 0.664 | 0.525 | 0.597 | -0.227 | 0.557 | -0.0107 | 0.889 | -0.572 | -0.695 | 0.25 | 0.0182 | -0.47 | 0.233 | -0.371 | 0.587 |
| CCTACTTGGTCAGGAGGTCACACACCGGATATGA | 3.55 | 3.69 | 2.02 | 3.39 | 0.285 | 4.29 | 3.39 | 3.9 | 1.75 | 3.1 | 1.61 | 3.56 | 0.756 | 0.0151 | 3.23 | 4.26 | 1.05 | 4.89 | 2.31 | 3.75 |
| TCTTCTAGATCAGCAGGTTAAGAAAGCTGGCCAA | 0.108 | 0.0628 | -0.37 | 0.225 | 0.0387 | 0.759 | -0.499 | 1.53 | 2.84 | 2.08 | 1.75 | 0.956 | -0.541 | -0.141 | -0.0964 | 0.0261 | -0.795 | 0.252 | -0.167 | 0.235 |
| ATACCAAGGTGGTCGTGAGGTCGTTGATACTAAC | 1.49 | 0.821 | 0.382 | 1.05 | -0.378 | 1.21 | 0.268 | 0.0614 | -0.274 | -0.258 | -0.434 | 0.335 | 0.113 | 0.0753 | 0.722 | 2.61 | 1.69 | 1.99 | 0.748 | 1.08 |
